Source: PubChem BioAssay (NCI)
This is part of a sample that, as a whole, favours compounds with a hit. Of some 83,000 tested, about 20% had one in any assay.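 Assay: single dose, 48 h. Readout: percent growth (0 = no net growth; negative = cell death). Active: <10.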 Active and inactive are the calls of the source.

Legend:
Test in all cases: NCI-60 one-dose screen, 48 h (100 = growth as untreated, 0 = no growth, -100 = all killed)
Settings in all cases: 10 µM unless noted
[1] = test system: NCI-H23 lung
[2] = test system: NCI-H322M lung
[3] = test system: HOP-62 NSCLC
[4] = test system: NCI-H460 lung
[5] = test system: HOP-92 NSCLC
[6] = test system: A549/ATCC NSCLC
[7] = test system: 786-0 renal
[8] = test system: COLO 205 colon
[9] = test system: DU-145 prostate
[10] = test system: K-562 leukemia
[11] = test system: MALME-3M melanoma
[12] = test system: MDA-MB-231 breast
[13] = test system: RXF 393 renal
[14] = test system: SF-268 CNS
[15] = test system: SF-295 CNS
[16] = test system: SF-539 CNS
[17] = test system: UACC-257 melanoma
[18] = test system: M14 melanoma
[19] = test system: HCT-15 colon
[20] = test system: NCI-H522 lung

Measured: growth

O=C(Nc1ccsc1C(=O)NC1CCCCC1)c1ccc(F)cc1
inactive: [1] 100% | [2] 116% | [3] 103% | [4] 98.3% | [5] 71.1% | [6] 103% | [7] 101% | [8] 104% | [9] 119% | [10] 88.5% | [11] 99.9% | [12] 87.2% | [13] 95.6% | [14] 104% | [15] 110% | [16] 101% | [17] 114% | [18] 101% | [19] 95.6%

CCc1ccc(CNCC(O)c2ccccc2)cc1 (centres undefined)
active: [8] 7.32%
inactive: [1] 69.1% | [2] 75.6% | [3] 76.6% | [4] 77% | [5] 12.7% | [7] 87.5% | [9] 79.7% | [10] 22% | [12] 47% | [13] 61.6% | [14] 90.1% | [16] 86.5% | [17] 93.1% | [18] 58.7% | [19] 43.9%

CCCCC(O)(c1ccc(Cl)cc1)C(CN1CCOCC1)c1ccc(Cl)cc1 (centres undefined)
inactive: [1] 31.2% | [2] 70.8% | [3] 60.1% | [4] 19.4% | [6] 29.6% | [7] 53.8% | [8] 100% | [9] 58.2% | [10] 17.9% | [11] 61.2% | [12] 35.8% | [13] 18.5% | [14] 40.2% | [15] 40.9% | [16] 68.8% | [17] 39.4% | [18] 28.6% | [19] 34.9%
active: [5] -3.36%

O=C(CSc1ccc2nnc(-c3cccc(F)c3)n2n1)Nc1ccc2c(c1)OCO2
inactive: [1] 76.5% | [2] 85% | [3] 81.4% | [4] 81.1% | [6] 52.8% | [7] 93.6% | [8] 112% | [9] 77.1% | [10] 74.2% | [11] 81% | [12] 48.9% | [13] 98.5% | [14] 51.3% | [15] 91.6% | [16] 84.3% | [17] 94.8% | [18] 83.9% | [19] 66.1%
active: [5] -6.23%

O=C(CSc1ncccc1C(=O)O)Nc1ccc(Oc2ccccc2)cc1
inactive: [1] 104% | [2] 99% | [3] 93.8% | [4] 102% | [5] 102% | [6] 98% | [7] 99.8% | [8] 108% | [9] 110% | [10] 94.4% | [11] 99.3% | [12] 124% | [13] 107% | [14] 105% | [16] 106% | [17] 100% | [18] 98.7% | [19] 104%

O=C(NCc1ccccc1)C1CN(c2ccc(Cl)cc2)N(c2ccc(Cl)cc2)C1=O (centres undefined)
inactive: [1] 94% | [2] 95.8% | [3] 74.6% | [4] 85.6% | [5] 86.5% | [6] 69.6% | [7] 99.3% | [9] 97.5% | [10] 35.1% | [11] 73.8% | [12] 91.3% | [13] 81.1% | [14] 82.4% | [15] 76.3% | [16] 93.4% | [17] 79.4% | [18] 74.9% | [19] 59.5%

COc1ccc(-c2nsc3c2NC(=O)CC3c2ccsc2)cc1 (centres undefined)
active: [4] 6.14% | [8] -77.3% | [9] -8.61% | [15] 2.29% | [16] -7.51%
inactive: [1] 39.6% | [2] 42.4% | [3] 33.5% | [5] 71.9% | [6] 27.4% | [7] 29.8% | [10] 13.3% | [11] 43.6% | [13] 18% | [14] 47.1% | [17] 77.3% | [18] 18% | [19] 13.8%

O=C(Cc1ccccc1)NC(c1ccc(Cl)cc1)c1c(O)ccc2ccccc12 (centres undefined)
inactive: [2] 15.4% | [3] 30.9% | [7] 26% | [9] 33.6% | [14] 29.2% | [16] 40% | [18] 16.3% | [19] 15.4%
active: [1] 4.5% | [4] 5.44% | [5] -19.9% | [6] 9.06% | [8] -38.6% | [10] 8.85% | [12] -15.7% | [13] -6.64% | [15] -36.4% | [17] -9.13%

Cn1cc(-c2ccc3ncc(-c4ccc(CC(=O)Nc5cc(C(C)(C)C)no5)cc4)nc3c2)cn1
inactive: [1] 36.6% | [2] 20.6% | [3] 42.5% | [4] 22.8% | [5] 46.3% | [6] 33.7% | [7] 39.2% | [9] 34.3% | [10] 22.5% | [11] 25% | [12] 28.7% | [13] 32.3% | [14] 36% | [15] 47.2% | [16] 27.3% | [17] 61.2% | [18] 34.6% | [19] 16.3%

O=C(NC1C(O)OC(CO)C(O)C1O)NS(=O)(=O)c1ccc(Cl)cc1 (centres undefined)
inactive: [1] 104% | [3] 92.9% | [4] 104% | [5] 101% | [20] 100% | [6] 109% | [7] 104% | [8] 114% | [9] 108% | [10] 108% | [11] 104% | [12] 103% | [13] 115% | [14] 98.7% | [15] 103% | [16] 101% | [17] 104% | [18] 102% | [19] 102%

COc1cc(CNC(=O)c2ccsc2Nc2ccnc(C(F)(F)F)c2)ccc1O
inactive: [1] 92.3% | [3] 126% | [4] 102% | [5] 81.3% | [20] 87% | [6] 100% | [7] 98.1% | [9] 107% | [10] 96.6% | [11] 64.4% | [12] 102% | [13] 106% | [14] 94.1% | [15] 104% | [16] 102% | [17] 107% | [18] 100% | [19] 99.1%

O=C(Nc1ccc(N2CCNCC2)cc1)c1[nH]ncc1Nc1ncnc2sc3c(c12)CCC3
inactive: [17] 26%
active: [1] -68.6% | [3] -76.2% | [4] -81.8% | [5] -56.7% | [20] -50.3% | [6] -71.4% | [7] -81.4% | [8] -77.2% | [9] -92.4% | [10] -62.7% | [11] -75.9% | [12] -84.9% | [13] -90.8% | [14] -72.3% | [15] -77.2% | [16] -98.8% | [18] -91.1% | [19] -85.7%

CN1CCN(Cc2ccc(NC(=O)c3[nH]ncc3Nc3cc(OC4CCCC4)ncn3)cc2)CC1
active: [6] 8.79% | [8] 7.6% | [10] 1.53% | [13] -0.487%
inactive: [1] 45.8% | [3] 55.4% | [4] 22.2% | [5] 14.9% | [20] 26.2% | [7] 20.9% | [9] 37.9% | [11] 65.4% | [12] 23.8% | [14] 40.7% | [15] 45.9% | [16] 30.3% | [17] 48.1% | [18] 19.9% | [19] 12.9%

Cn1c(=O)n(C)c2cc(CNCCNc3ccnc4cc(Cl)ccc34)ccc21
inactive: [1] 95.3% | [3] 78.1% | [5] 55.9% | [20] 94.9% | [6] 70.3% | [8] 55.1% | [9] 74.8% | [11] 43.6% | [12] 62.5% | [13] 52.1% | [14] 97.9% | [16] 58.9%
active: [4] 2.02% | [7] 1.49% | [10] 5.18% | [15] -69.4% | [17] -61.8% | [18] -52.8% | [19] 9.62%

CCOC(=O)c1c2c(n3cccc(Cl)c13)C(=O)c1ncccc1C2=O
inactive: [1] 34.2% | [3] 41.9% | [4] 10% | [5] 87.6% | [20] 81.3% | [6] 38.4% | [7] 73.9% | [8] 73.5% | [9] 45.8% | [10] 62.3% | [11] 42.7% | [12] 24.9% | [14] 41.1% | [15] 63.9% | [16] 77.2% | [17] 60.8% | [18] 22.6% | [19] 25.6%

Cc1nc2ccccc2c(/C=C/c2ccccc2)c1C(=O)/C=C/c1ccc(Cl)cc1
inactive: [1] 34.8% | [3] 11.7% | [5] 46.9% | [6] 25.3% | [8] 31.3% | [11] 40.8% | [14] 44.6% | [15] 29% | [16] 26.6% | [17] 29.9% | [18] 17.1%
active: [4] -37.6% | [20] -18.9% | [7] 2.52% | [9] 4.72% | [10] 5.19% | [12] 8.28% | [13] -28.2% | [19] -13.2%
